The values below come from PubChem BioAssay (Tox21).

“And” between values parts separate entries of the source, which are not always exact repeats. Identical values can stand only once. Records with an inconclusive call do not appear. Values without a mark were called inactive. The source made the active and inactive calls. The call rests on the fitted dose curve; in most records, active means well fitted cell-killing curve with a large enough effect in the repeat runs; inconclusive means weak or mixed curves, or effect the other way; inactive means flat fitted curve, though single readings scatter.

Assay [1] in a line: cAMP Responsive Elements (CRE) small molecule antagonists, cell-based qHTS assay: qHTS cell viability counter screen (AID 2060913). Further: nearly all actives have a fitted effect of over 40% in size. The conditions noted are these: CRE-bla HEK293T viability, CellTiter-Glo luminescence, 5 h; series mostly up to 92.4 µM. In outline:
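CRE-bla HEK293T cells were seeded in assay medium with 10% dialyzed FBS, incubated 18 hrs at 37 C, then exposed to compounds plus 0.25 uM final NKH477 for 3 hrs. Viability was read by CellTiter-Glo luminescence after 30 min, in the same wells.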
For orientation: In qHTS, concentration-response curves come from the screen itself.

The nature of assay [2]: cAMP Responsive Elements (CRE) small molecule agonists, cell-based qHTS assay: qHTS cell viability counter screen (AID 2060914). Further: nearly all actives have a fitted effect of over 50% in size. The conditions noted are these: CRE-bla HEK293T viability, CellTiter-Glo luminescence, 5 h; series mostly up to 92.4 µM. The essentials: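 In the same wells as the reporter read, viability of CRE-bla HEK 293T cells was quantified by CellTiter-Glo luminescence after a 3 h compound exposure.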
On the % scale 0 is the no-effect control and ±100 the full control effect; potency means the concentration at half of the fitted maximal effect.

Take `O=c1c2ccccc2oc2ccccc12`: the Potency result in assay [1] and in assay [2] was “inactive” each time.

With `CC(=O)CC/C=C(\C)CCC=C(C)C`, the Potency result in assay [1] and in assay [2] was “inactive” in each case.

Regarding `CCCCCCCCCCCCCC[N+](C)(C)C`, the Potency in assay [1] is 52.7 µM (active) and 48.5 µM (active); in assay [2], 52.7 µM (active).

In the case of `SCCOCCOCCS`, the Potency entry in assay [1] and in assay [2] was “inactive” in each case.

Consider `CN(C)CCC(c1ccccc1)c1ccccn1` (centres undefined), for which the Potency entry in assay [1] and in assay [2] was “inactive” throughout.

As to `NCc1cccc(CN)c1`, the Potency result in assay [1] and in assay [2] was “inactive” throughout.

Take `O=C1OC2(c3ccc(O)cc3Oc3cc(O)ccc32)c2ccccc21`: the Potency entry in assay [1] and in assay [2] was “inactive” each time.

Take `C=C[Si](OCC)(OCC)OCC`: the Potency entry in assay [1] and in assay [2] was “inactive” in each case.

As for `O=C(O)c1ccc(C(=O)O)c(C(=O)O)c1`, the Potency result in assay [1] and in assay [2] was “inactive” each time.

Turning to `CCCCCCOC(=O)c1ccc(O)cc1`, the Potency result in assay [1] and in assay [2] was “inactive” throughout.

For `Oc1ccc2c(c1)OCO2`, the Potency result in assay [1] and in assay [2] was “inactive” each time.

Turning to `NC(N)=NCCN1CCCCCCC1`, the viability change, negative = cytotoxic in assay [1] is 0.247% [at 0.349 µM]. For the same compound, in assay [2], the activity change, negative = cytotoxicity is -6.13% [at 0.349 µM].

For `C=CC[N+]1([C@H]2C[C@H]3[C@@H]4CC[C@H]5C[C@H](OC(C)=O)[C@@H](N6CCCCC6)C[C@]5(C)[C@H]4CC[C@]3(C)[C@H]2OC(=O)CC)CCCCC1`, the Potency entry in assay [1] and in assay [2] was “inactive” each time.

Turning to `CCc1ccccc1`, the Potency result in assay [1] and in assay [2] was “inactive” throughout.

`COc1c(N2C[C@@H]3CCCN[C@@H]3C2)c(F)cc2c(=O)c(C(=O)O)cn(C3CC3)c12`: the Potency entry in assay [1] and in assay [2] was “inactive” in each case.

For the compound `OC[C@H]1O[C@@H]2O[C@H]3[C@H](O)[C@@H](O)[C@@H](O[C@H]4[C@H](O)[C@@H](O)[C@@H](O[C@H]5[C@H](O)[C@@H](O)[C@@H](O[C@H]6[C@H](O)[C@@H](O)[C@@H](O[C@H]7[C@H](O)[C@@H](O)[C@@H](O[C@H]8[C@H](O)[C@@H](O)[C@@H](O[C@H]9[C@H](O)[C@@H](O)[C@@H](O[C@H]1[C@H](O)[C@H]2O)O[C@@H]9CO)O[C@@H]8CO)O[C@@H]7CO)O[C@@H]6CO)O[C@@H]5CO)O[C@@H]4CO)O[C@@H]3CO`, the Potency entry in assay [1] and in assay [2] was “inactive” throughout.

On to `CCCC(c1cc(C(C)(C)C)c(O)cc1C)c1cc(C(C)(C)C)c(O)cc1C`, for which the figures for the Potency in assay [1] and in assay [2] were 24.6 µM (active) and 31 µM (active), respectively.

With `CCCCCCCCOC(C)=O`, the Potency result in assay [1] and in assay [2] was “inactive” throughout.

In the case of `CC(=O)Nc1cccc(O)c1`, the Potency entry in assay [1] and in assay [2] was “inactive” throughout.

With `O[C@@H](CNC[C@H](O)[C@H]1CCc2cc(F)ccc2O1)[C@@H]1CCc2cc(F)ccc2O1`, the Potency entry in assay [1] and in assay [2] was “inactive” throughout.

With `CNCCc1ccccn1`, the Potency entry in assay [1] and in assay [2] was “inactive” each time.

Regarding `COC(=O)c1c(C)cc(O)c(C)c1O`, the Potency entry in assay [1] and in assay [2] was “inactive” each time.

Turning to `CC(C)=CCC/C(C)=C\CO`, the Potency entry in assay [1] and in assay [2] was “inactive” each time.

Regarding `Clc1ccc2c(c1)CCc1cccnc1C2=C1CCNCC1`, the Potency result in assay [1] and in assay [2] was “inactive” each time.

In the case of `C=CCCCCCCCCCCCCCC`, the viability change, negative = cytotoxic in assay [1] is -1.45% [at 18.9 µM]. Besides, the activity change, negative = cytotoxicity in assay [2] is -8.5% [at 18.9 µM].

Turning to `O=C(O)c1ccccc1[N+](=O)[O-]`, the Potency entry in assay [1] and in assay [2] was “inactive” each time.

As for `c1ccc(SSc2ccccc2)cc1`, the Potency result in assay [1] and in assay [2] was “inactive” in each case.

As for `CC(=O)OC(C)(C)Cc1ccccc1`, the Potency entry in assay [1] and in assay [2] was “inactive” throughout.

Turning to `O=C1CCCN1CCO`, the Potency entry in assay [1] and in assay [2] was “inactive” each time.

As to `NC(=O)c1ccccc1`, the Potency result in assay [1] and in assay [2] was “inactive” in each case.

As for `CCCCCCCC/C=C/C(=O)O`, the Potency entry in assay [1] and in assay [2] was “inactive” throughout.

Turning to `CC(=O)O[C@]1(C(C)=O)CC[C@H]2[C@@H]3C=C(Cl)C4=CC(=O)[C@@H]5C[C@@H]5[C@]4(C)[C@H]3CC[C@@]21C`, the Potency result in assay [1] and in assay [2] was “inactive” in each case.

Take `C=CC(=O)OCCOC(=O)CCC(=O)O`: the Potency entry in assay [1] and in assay [2] was “inactive” each time.

For the compound `N=C(N)c1ccc2cc(OC(=O)c3ccc(N=C(N)N)cc3)ccc2c1`, the Potency entry in assay [1] and in assay [2] was “inactive” throughout.

`O=C(CCNNC(=O)c1ccncc1)NCc1ccccc1`: the Potency result in assay [1] and in assay [2] was “inactive” throughout.

As for `CCC(C)C=O` (centres undefined), the Potency result in assay [1] and in assay [2] was “inactive” in each case.

With `CC(C)c1ccc(C#N)cc1`, the Potency entry in assay [1] and in assay [2] was “inactive” each time.

As for `CO[C@@H]1COCC[C@@H]1N[C@@H]1CC[C@@](C(=O)N2CCc3ncc(C(F)(F)F)cc3C2)(C(C)C)C1`, the Potency result in assay [1] and in assay [2] was “inactive” throughout.

In the case of `CC1OC1C1CCC2(C)OC2C1` (centres undefined), the Potency result in assay [1] and in assay [2] was “inactive” throughout.

On to `CCCCNC(=O)NS(=O)(=O)c1ccc(C)cc1`, for which the Potency result in assay [1] and in assay [2] was “inactive” throughout.

With `CC(=O)O[C@H]1C[C@@H]2CC[C@@H]3[C@H](CC[C@@]4(C)[C@H]3C[C@H]([N+]3(C)CCCCC3)[C@@H]4OC(C)=O)[C@@]2(C)C[C@@H]1N1CCCCC1`, the Potency entry in assay [1] and in assay [2] was “inactive” throughout.

On to `CN(C)CC[C@@H](c1ccc(Br)cc1)c1ccccn1`, for which the Potency result in assay [1] and in assay [2] was “inactive” in each case.

On to `CC1CN(c2ccccc2)NC1=O` (centres undefined), for which the Potency entry in assay [1] and in assay [2] was “inactive” each time.

For `CC1Cc2ccccc2N1NC(=O)c1ccc(Cl)c(S(N)(=O)=O)c1` (centres undefined), the Potency result in assay [1] and in assay [2] was “inactive” in each case.

As for `CCC(CC)Nc1ccc(C)c(C)c1`, the Potency result in assay [1] and in assay [2] was “inactive” in each case.

Consider `CC(C)(C)c1n[nH]c(=O)n(N)c1=O`, for which the Potency result in assay [1] and in assay [2] was “inactive” each time.

For the compound `Cc1ccc2c(c1[N+](=O)[O-])C(=O)c1ccccc1C2=O`, the Potency result in assay [1] and in assay [2] was “inactive” in each case.

On to `CC(C)C(=O)Nc1cccc(C2CN3CCSC3=N2)c1` (centres undefined), for which the Potency entry in assay [1] and in assay [2] was “inactive” each time.

Take `CCCCCCCCCOC(=O)CCCCC(=O)OCCCCCCC`: the Potency entry in assay [1] and in assay [2] was “inactive” each time.

On to `CC(CCl)OP(=O)(OC(C)CCl)OC(C)CCl` (centres undefined), for which the Potency result in assay [1] and in assay [2] was “inactive” each time.

For the compound `C=CCCCCCCCC`, the Potency entry in assay [1] and in assay [2] was “inactive” in each case.

Consider `O=C(O)c1ccc(OCCN2CCCCC2)cc1`, for which the Potency result in assay [1] and in assay [2] was “inactive” throughout.
